Screening results: PubChem, several laboratories
Most compounds without a hit are left out; they make up all but 4.7% or so of the library.
TIM10 inh: inhibits growth of TIM10 yeast strain. S. cerevisiae TIM10 strain growth, BacTiter-Glo luminescence, 24 h. 330,000 tested, 1.4% active. inhibition, % at 10 µM;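 active means inhibition of 40% or more at the single tested concentration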;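 further: wild-type TIM10 isogenic control strain grown at permissive 25 °C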
PfHsp90 yeast 2: growth inhibition of yeast expressing Plasmodium Hsp90; S. cerevisiae expressing PfHsp90, BacTiter-Glo ATP, 48 h; yeast lacking PDR1 and PDR3 efflux regulators; inhibition, % at 9.4 µM; 310,000 tested, 0.32% active; AID 504621;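 active means every replicate shows inhibition above about 80%, whatever the replicate mean, limit read from the data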;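 further: 0% = DMSO neutral controls and 100% = 20 µM radicicol positive controls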
tim23-1 inh: tim23-1 yeast growth inhibition; inhibition, % at 20 µM; S. cerevisiae tim23-1 growth, BacTiter-Glo luminescence, 24 h; 330,000 tested, 1.3% active;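 active means growth inhibition of the mutant yeast at or above 50%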;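 further: temperature-sensitive mutant grown at 25 °C; plate controls were DMSO-treated mutant yeast for no effect and medium wells lacking yeast for full effect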
EBI2 block: antagonists of human EBI2 receptor; P32249; 360,000 tested, 0.81% active; inhibition, % at 5 µM; EBI2 beta-arrestin recruitment, luminescence, 7a,25-OHC stimulated; in the data active means inhibition above about 38%;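 further: enzyme fragment complementation signal reports receptor beta-arrestin coupling in cells; 0% = agonist plus DMSO wells and 100% = wells without agonist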
Target sequence (P32249 whole entry, looked up, the tested form may be a part): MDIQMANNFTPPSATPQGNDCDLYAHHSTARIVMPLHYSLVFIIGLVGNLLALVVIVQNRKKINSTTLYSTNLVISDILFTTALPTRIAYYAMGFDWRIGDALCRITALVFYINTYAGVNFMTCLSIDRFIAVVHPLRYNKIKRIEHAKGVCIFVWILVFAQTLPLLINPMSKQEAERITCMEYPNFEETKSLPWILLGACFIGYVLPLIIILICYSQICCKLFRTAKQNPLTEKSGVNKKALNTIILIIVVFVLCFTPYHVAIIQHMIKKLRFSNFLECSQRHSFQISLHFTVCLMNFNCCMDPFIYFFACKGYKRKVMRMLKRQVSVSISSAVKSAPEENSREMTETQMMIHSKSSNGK
SKKanGAS inh: SKKanGAS growth inhibition; AID 1662; 300,000 tested, 1.3% active; S. pyogenes SKKanGAS, kanamycin growth, BacTiter-Glo, 6 h; inhibition, % at 7.5 µM;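 active means mean replicate score, as percent of positive control median, at least 50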;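 further: strain carries kanamycin resistance gene driven by streptokinase promoter and grows in 40 µg/ml kanamycin; loss of luminescence reflects streptokinase promoter inhibition or plain growth inhibition; 0% = median of DMSO wells and 100% = positive control at its reference dose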
tim10-1 inh: growth inhibitors of tim10-1 mutant yeast; S. cerevisiae tim10-1 ts strain growth, BacTiter-Glo, 24 h; 330,000 tested, 2.2% active; inhibition, % at 20 µM;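 active means inhibition of at least 40%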;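 further: mutant grown at 25 °C; 0% = DMSO wells with yeast and 100% = wells holding no yeast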
EBI2 conf: confirmation of human EBI2 receptor antagonists. EBI2 beta-arrestin luminescence, 7a,25-OHC antagonism. AID 651997. 2,400 tested, 29% active. inhibition, % at 5 µM. shares compounds with EBI2 block;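 active means inhibition of at least 50%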
EBI2 agonist: counter-screen for EBI2 antagonists: EBI2 agonist activity | shares compounds with EBI2 block | EBI2-expressing cells, agonist mode, luminescence, 60 min; 0% vehicle, 100% 7α,25-dihydroxycholesterol control | activation, % at 5 µM | 2,400 tested, under 10 active | AID 652000;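 active means activation of at least 50%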
bGal counter: beta-galactosidase inhibition counter-screen; inhibition, % at 5 µM; shares compounds with EBI2 block; 2,400 tested, 1% active; purified beta-galactosidase, luminescent Galacton Star, 15 min;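 active means replicate-average signal at least 3 plate SD below neutral wells, shown as high inhibition, flagging enzyme-inhibiting false positives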;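 further: 0% = DMSO wells with enzyme and 100% = wells lacking enzyme; higher means stronger loss of beta-gal luminescence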
Starred values were filed as active, the others as inactive; · = not tested or not shown.

SMILES | TIM10 inh | PfHsp90 yeast 2 | tim23-1 inh | EBI2 block | SKKanGAS inh | tim10-1 inh | EBI2 conf | EBI2 agonist | bGal counter
O=C(c1ccc2oc(CCc3ccccc3)nc2c1)N1CC[C@H](O)C1 | 6 | 10 | 14 | 9 | 0 | 22 | · | · | ·
CNC(=S)N1N=C(c2ccc(C)cc2)CC1c1ccc(Br)cc1 (stereo not drawn) | 23 | · | 14 | 81* | 24 | 22 | 65* | -1 | -9
Cc1ccc(-n2c(C(C)C)nc3oc4ccccc4c(=O)c3c2=O)cc1 | 12 | 1 | 2 | 4 | 25 | 7 | · | · | ·
CCc1nc2ccc(C(=O)NCCOc3ccc(OC)cc3)cn2c1N(C)Cc1ccc(N(C)C)cc1 | · | · | · | 49* | · | · | 23 | -1 | -8
COc1ccc(NC(=O)c2sc(=O)n(Cc3ccc4ccccc4c3)c2C)cc1OC | · | · | · | 8 | · | · | · | · | ·
CC1COCC(C)N1C(=O)c1cccnc1 (stereo not drawn) | · | · | · | -9 | · | · | · | · | ·
COc1ccc(O)c(C(=O)CC(=O)c2ccc(F)cc2)c1 | 16 | -11 | 33 | 16 | 14 | -36 | · | · | ·
CCN(CC)c1ccc(NC(=O)COc2ccc(C)cc2)cc1 | -23 | 9 | 7 | 48* | -4 | -16 | 5 | -1 | -13
CN1CCN(C(=O)/C=C\c2ccc(Cl)cc2)CC1 | 0 | 15 | 10 | 88* | 2 | 1 | 66* | 2 | 4
CCOc1ccc(NC(=S)N(CCCN2CCOCC2)Cc2cn(C)c3ccccc23)cc1 | 16 | 5 | 10 | 44* | -4 | 13 | 10 | 0 | 7
COc1cc(NC(=O)CCN2CCN(C/C=C/c3ccccc3)CC2)cc(OC)c1 | 12 | 23 | 11 | 8 | -6 | 2 | · | · | ·
CCCCn1c(=O)[nH]c(=O)c2c1nc(-c1cc3c(cc1Br)OCO3)n2C | 3 | -12 | 1 | 0 | 0 | 7 | · | · | ·
c1ccc(-c2cn(-c3ccccc3)c3ncnc(NCCCN4CCOCC4)c23)cc1 | 17 | · | 30 | 62* | 9 | 16 | 18 | -1 | -10
Cc1ccc(/C=C2\SC(N3CCN(C(c4ccccc4)c4ccccc4)CC3)=NC2=O)o1 | 13 | -110 | 22 | 17 | 18 | 17 | · | · | ·
CC1(C(=O)NS(=O)(=O)c2ccc(Br)cc2)CCN1C(=O)CCC1CCCC1 (stereo not drawn) | · | · | · | -9 | · | · | · | · | ·
Cc1ccc(S(C)=O)cc1-n1c(=O)n(Cc2ccccc2)c(=O)c2[nH]cnc21 (stereo not drawn) | 8 | 12 | 14 | 67* | -5 | 10 | 59* | -3 | 59*
COCCN(C(=O)c1ccc2c(c1)S(=O)(=O)N=C1CCCCCN12)c1c(N)n(CC(C)C)c(=O)[nH]c1=O | · | · | · | 4 | · | · | · | · | ·
CCc1nc2ccc(C(=O)Nc3ccc(OC)c(OC)c3)cn2c1N(CC)Cc1ccc(OC)c(OC)c1 | · | · | · | 7 | · | · | · | · | ·
COc1ccc(C(=O)N2CCN(S(=O)(=O)c3ccc(Br)cc3)CC2)cc1 | 9 | 5 | 30 | 52* | · | 15 | 28 | 1 | 9
C=CCN1C(=O)NC(c2ccc(OC)cc2)(C(F)(F)F)S/C1=C(\C#N)c1nnc(N2CCOCC2)n1-c1ccccc1 (stereo not drawn) | 13 | -13 | 15 | 68* | 3 | 14 | 69* | 0 | 6
CCc1ccc(N2CC(C(=O)Nc3ccc(S(=O)(=O)NCC4CCCO4)cc3)CC2=O)cc1 (stereo not drawn) | 4 | 21 | 4 | 60* | 7 | -11 | 64* | -2 | -17
CCC(=O)NC(=S)Nc1ccc(NC(=O)COc2ccc(Cl)cc2Cl)cc1 | 34 | -7 | 13 | 2 | 12 | 26 | · | · | ·
CSc1ccc(/C=C/C(=O)c2ccc(NC(=O)Cc3ccccc3)cc2)cc1 | 6 | 2 | 29 | 92* | 20 | 18 | 80* | 1 | 7
COc1ccc(CNC(=O)CN2C(=O)CSc3ccc(S(=O)(=O)N4CCCCC4)cc32)cc1 | 11 | -9 | 4 | 14 | 12 | 13 | · | · | ·
CC(C)(C)c1nnc(N/N=C/c2ccccc2)n(N)c1=O | -22 | -6 | -17 | 77* | 10 | 11 | 48 | 2 | 8
SMILES | TIM10 inh | PfHsp90 yeast 2 | tim23-1 inh | EBI2 block | SKKanGAS inh | tim10-1 inh | EBI2 conf | EBI2 agonist | bGal counter
O=C1CCCN1CCC1CCN(C2CC(=O)N(Cc3ccc(N4CCCC4=O)cc3)C2=O)CC1 (stereo not drawn) | 13 | 0 | 13 | 1 | -9 | 12 | · | · | ·
COc1ccc(N2CCN(C(=O)c3cc(=O)c4cc(C)c(C)cc4o3)CC2)cc1 | 25 | 4 | 20 | 92* | -7 | 4 | 87* | 0 | 9
CN1CCN(C(=O)/C=C/c2cccc(Cl)c2)CC1 | 5 | 2 | 21 | 46* | 0 | 5 | 10 | -1 | -5
COc1ccc(C(=O)N/N=C(\C)c2ccccn2)cc1OC | 11 | -5 | 12 | 58* | 38 | 26 | 84* | -1 | 0
Nc1c(C(=O)c2ccccc2)sc(Nc2ccccc2)c1S(=O)(=O)c1ccccc1 | 10 | 14 | 33 | 46* | 2 | 29 | 50* | 4 | 3
CNC(=S)N1N=C(c2ccc(C)cc2)CC1c1ccc(Cl)cc1 (stereo not drawn) | 18 | -7 | 28 | 73* | 6 | 27 | 62* | -1 | -6
O=C(CSc1nnc(-c2ccc(O)cc2)n1Cc1ccccc1)NNC(=O)c1ccc(Br)cc1 | 11 | 4 | 0 | 89* | -1 | 21 | 87* | -1 | -7
COC(=O)[C@H](Cc1ccccc1)NC(=O)CC[C@H]1O[C@@H](n2ccc(=O)[nH]c2=O)[C@H](O)[C@@H]1O | · | · | · | -3 | · | · | · | · | ·
CCOC(=O)c1cnc2ccc(OC)cc2c1Nc1ccc(N2CCN(C)CC2)cc1 | 9 | -1 | -5 | 41* | 4 | 15 | 53* | 2 | 0
CCN(CC)CCCn1c2c(c(SCC(=O)Nc3ccc(OC(F)(F)F)cc3)nc1=O)CCC2 | -2 | · | 10 | -3 | 3 | -2 | · | · | ·
Cc1ccc(/C=C/C(=O)Nc2ccc(O)c3c(=O)cc(-c4ccccc4Cl)oc23)cc1 | 4 | -17 | 11 | 44* | 1 | 2 | 27 | 0 | 7
Cc1c(C(=O)N2CCN(S(=O)(=O)c3ccccc3)CC2)oc2ccc(Br)cc12 | 16 | -5 | 28 | 58* | · | 10 | 35 | 0 | 9
Cc1ccc(CS(=O)(=O)CC(C)(O)c2ccccc2)cc1 (stereo not drawn) | 2 | -12 | -15 | -16 | 1 | 24 | · | · | ·
CCOc1ccccc1N1CCN(C(=O)c2cc3ccccc3cc2OC)CC1 | 9 | -9 | 30 | 57* | · | 20 | 31 | 1 | 9
CCCN(C(=O)CCl)C1=CCCCC1 | -1 | 5 | -4 | -40 | 1 | -18 | · | · | ·
